The whole screen tested about 300,000 compounds, of which about 2,400 (0.8%) were called active. What follows is part of a selection rich in actives, with near analogues and random picks from the rest. A number with no mark means an inactive call.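 Rule for the calls: active = Every replicate reaches about 75%, or at least half do and their mean reaches it too (limit read from the data); inconclusive = At least half of replicates reach the limit but their mean does not; inactive = Under half of replicates reach the limit.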
Test: INS-1E beta cell survival under cytokines – luminescence, primary screen (AID 435005);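 note: 0% = cytokine-treated negative control wells and 100% = positive control rescue; higher means more ATP so stronger rescue from cytokine killing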
Details: INS-1E cytokine-induced death, ATP luminescence, 48 h; stronger effect = higher value; percent of positive-control rescue, neutral wells zero; concentration not given here

Q: With `CN(c1ccccc1)S(=O)(=O)c1cc(C(=O)N2CCN(c3ncccn3)CC2)ccc1Cl` as the molecule, how does the protection from apoptosis read?
A: -2.6%

Q: For `Cc1cccc(-n2ncc3c(=O)[nH]c(SCC(=O)Nc4cc(C)on4)nc32)c1`, which protection from apoptosis is on record?
A: 1.12%

Q: Which protection from apoptosis does the source give for `COc1ccc2nc3n(c(=O)c2c1)-c1cc(C)ccc1C(=O)NC3Cc1ccc(O)cc1` (centres undefined) here?
A: 9.76%

Q: With `C/C(=N\NC(=O)c1ccccc1F)c1ccccn1` as the molecule, how does the protection from apoptosis read?
A: 92% (active)

Q: With `CC(=O)Nc1ccc(NC(=O)COc2ncnc3ccccc23)cc1` as the molecule, how does the protection from apoptosis read?
A: 1.06%

Q: For `COC(=O)[C@]1(Cc2ccccc2)N[C@H](CN(C)S(=O)(=O)c2ccc(OC(F)(F)F)cc2)[C@@H]2C(=O)N(C)C(=O)[C@@H]21`, which protection from apoptosis is on record?
A: -3.66%

Q: With `Cc1cc(C(=O)NC2CCCc3c2cnn3-c2cccc(C)c2C)c(C)o1` (centres undefined) as the molecule, how does the protection from apoptosis read?
A: 41.6%

Q: For `COc1ccc(C(=O)O)cc1S(=O)(=O)NC1CCN(Cc2ccccc2)CC1`, which protection from apoptosis is on record?
A: -4.08%

Q: Which protection from apoptosis does the source give for `CCNc1nc(-c2cc3ccccc3o2)cs1` here?
A: -12.4%

Q: With `c1ccc(NCc2cccc3ccccc23)nc1` as the molecule, how does the protection from apoptosis read?
A: -6.69%

Q: With `C=CC[C@@H](CC(=O)N[C@H](CO)Cc1ccccc1)C(=O)N[C@@H](COC(=O)[C@@H](CC=C)Cc1ccc(F)cc1)Cc1c[nH]c2ccccc12` as the molecule, how does the protection from apoptosis read?
A: 2.3%

Q: With `Cc1occc1C(=O)N/N=C/c1ccc(-c2cccc([N+](=O)[O-])c2)o1` as the molecule, how does the protection from apoptosis read?
A: 4.96%

Q: Which protection from apoptosis does the source give for `Cc1nc2ccccc2cc1OCc1ccc(F)cc1` here?
A: 95.4% (active)

Q: With `CCOc1ccccc1Nc1nnc(SCC(=O)NCC2CCCO2)s1` (centres undefined) as the molecule, how does the protection from apoptosis read?
A: -3.28%

Q: For `CCOC(=O)c1cc(NC(=O)c2cccnc2)ccn1`, which protection from apoptosis is on record?
A: -6.76%

Q: With `O=C(COc1ccc([N+](=O)[O-])cc1Cl)Nc1ccc2[nH]c(=O)[nH]c2c1` as the molecule, how does the protection from apoptosis read?
A: -0.613%

Q: For `CN(C)CCNC(=O)c1[nH]nc2c1CCc1ccccc1-2`, which protection from apoptosis is on record?
A: -8.17%

Q: Which protection from apoptosis does the source give for `Cc1cc(=O)[nH]c(SCC(=O)N2c3ccccc3CC2C)n1` (centres undefined) here?
A: -8.13%

Q: Which protection from apoptosis does the source give for `Cc1cc(-c2n[nH]c(=S)n2/N=C/C(Br)=C/c2ccccc2)n[nH]1` here?
A: 84.8% (active)

Q: For `c1ccc2cc(CCCc3cc4ccccc4cn3)ncc2c1`, which protection from apoptosis is on record?
A: -10.4%

Q: For `O=C(CN1C(=O)NC2(CCCC2)C1=O)Nc1cc(C(F)(F)F)ccc1N1CCOCC1`, which protection from apoptosis is on record?
A: 1.66%

Q: Which protection from apoptosis does the source give for `CCOc1cc(N2CCOCC2)c(OCC)cc1NC(=O)c1cc(C)nc2ccccc12` here?
A: 7.08%

Q: With `CCCOc1ccc(Cc2c(Cl)nc(SC)nc2NC)cc1` as the molecule, how does the protection from apoptosis read?
A: 82.7% (active)

Q: Which protection from apoptosis does the source give for `C=CCC[C@H](Cc1ccc(F)cc1)C(=O)OC[C@H](C)NC(=O)[C@H](CC=C)CC(=O)N(CCO)Cc1ccccc1` here?
A: 2.93%

Reference: PubChem BioAssay AID435005 (Broad Institute, 2010)
